Measured values reported in PubChem BioAssay AID1159580 (chemical genetic matrix, 2015).
“And” between values parts separate entries of the source, which are not always exact repeats. Equal entries are not always repeated. Screen size: about 5,500 compounds; about 2,000 (36%) were called active. Roughly 18% stayed inconclusive and do not appear here. Cut-off read from the data, not from the text of the source: active = normalized growth mostly below about 0.91 (no sharp cut-off); inconclusive = no clear call, values can overlap the other calls; inactive = mostly above about 0.92. Some of the results follow.

Experiment: chemical genetic growth profiling, strain panel (AID 1159580);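 note: tested at 20 µM; growth read once vehicle control cultures reached saturation at 30 °C; 1 = growth at the plate median or of vehicle wells; lower values mean less growth of the strain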
Conditions: S. cerevisiae deletion strains, growth OD

Measured: normalized growth

C#CCN(C)Cc1ccccc1
inactive: locus YAL013W, strain DEP1, hits give low values 0.994 | locus YAL021C, strain ccr4, hits give low values 1.03 | locus YAL026C, strain drs2, hits give low values 1.02 | locus YAL030W, strain snc1, hits give low values 0.999 | locus YAL040C, strain CLN3, hits give low values 0.998 | locus YBL061C, strain skt5, hits give low values 0.984 | locus YBR009C, strain hhf1, hits give low values 0.982 | locus YBR021W, strain FUR4, hits give low values 1.02 | locus YBR023C, strain chs3, hits give low values 0.997 | locus YBR171W, strain sec66, hits give low values 1.04 | locus YBR229C, strain ROT2, hits give low values 1 | locus YBR231C, strain swc5, hits give low values 1.01 | locus YBR279W, strain paf1, hits give low values 0.977 | locus YCL011C, strain gbp2, hits give low values 1 | locus YCL016C, strain dcc1, hits give low values 0.962 | locus YCL029C, strain bik1, hits give low values 1.02 | locus YCL061C, strain MRC1 (second series), hits give low values 1 | locus YCL069W, strain vba3, hits give low values 1.02 | locus YCR088W, strain abp1, hits give low values 1.04 | locus YDL005C, strain med2, hits give low values 1.02 | locus YDL035C, strain GPR1, hits give low values 0.997 | locus YDL040C, strain nat1, hits give low values 1.02 | locus YDL074C, strain BRE1, hits give low values 0.991 | locus YDL101C, strain DUN1, hits give low values 1.01 | locus YDL134C, strain PPH21, hits give low values 1 | locus YDL185W, strain tfp1, hits give low values 1.01 | locus YDL192W, strain arf1, hits give low values 1.02 | locus YDR001C, strain nth1, hits give low values 1.01 | locus YDR069C, strain doa4, hits give low values 0.955 | locus YDR101C, strain arx1, hits give low values 1.02 | locus YDR137W, strain rgp1, hits give low values 0.98 | locus YDR159W, strain sac3, hits give low values 0.933 | locus YDR162C, strain NBP2, hits give low values 1 | locus YDR195W, strain ref2 0.988 | locus YDR297W, strain sur2, hits give low values 0.998 | locus YDR318W, strain mcm21, hits give low values 1.03 | locus YDR334W, strain swr1, hits give low values 1.02 | locus YDR335W, strain msn5, hits give low values 0.996 | locus YDR363W, strain ESC2, hits give low values 0.949 | locus YDR388W, hits give low values 1.02 | locus YDR392W, strain spt3, hits give low values 0.958 | locus YDR502C, strain sam2, hits give low values 1.01 | locus YEL003W, strain gim4, hits give low values 1.04 | locus YEL037C, strain rad23, hits give low values 1.03 | locus YEL061C, strain CIN8 (second series), hits give low values 1.02 | locus YEL061C, strain CIN8, hits give low values 0.99 | locus YER002W, strain NOP16, hits give low values 1.02 | locus YER015W, strain faa2, hits give low values 1 | locus YER016W, strain bim1, hits give low values 0.979 | locus YER110C, hits give low values 1.01 | locus YER111C, strain swi4, hits give low values 1.01 | locus YER155C, strain BEM2 (second series), hits give low values 1.01 | locus YER155C, strain BEM2, hits give low values 1 | locus YER167W, strain BCK2, hits give low values 1 | locus YFR010W, strain ubp6, hits give low values 1.04 | locus YGL078C, strain dbp3, hits give low values 1.01 | locus YGL086W, strain mad1, hits give low values 0.998 | locus YGL167C, strain pmr1, hits give low values 0.987 | locus YGL173C, strain kem1, hits give low values 1.05 | locus YGL227W, strain vid30, hits give low values 1.01 | locus YGL240W, strain doc1, hits give low values 0.977 | locus YGL248W, strain PDE1, hits give low values 1 | locus YGL253W, strain hxk2, hits give low values 1.02 | locus YGR078C, strain PAC10, hits give low values 0.995 | locus YGR135W, strain pre9, hits give low values 1.02 | locus YGR252W, strain gcn5, hits give low values 0.965 | locus YHR013C, strain ard1, hits give low values 1 | locus YHR027C, strain rpn1, hits give low values 1.02 | locus YHR030C, strain SLT2, hits give low values 0.992 and 0.966 | locus YHR079C, strain IRE1 (second series), hits give low values 1.03 | locus YHR079C, strain IRE1, hits give low values 0.927 | locus YHR094C, strain hxt1, hits give low values 1.02 | locus YHR129C, strain ARP1, hits give low values 0.996 | locus YHR142W, strain chs7, hits give low values 1.06 | locus YHR200W, strain rpn10, hits give low values 1.01 | locus YIL066C, strain RNR3, hits give low values 0.992 | locus YIL073C, strain SPO22, hits give low values 1.06 | locus YIL125W, strain kgd1, hits give low values 1.01 | locus YIR030C, strain dcg1, hits give low values 1.01 | locus YJL092W, strain hpr5, hits give low values 1.02 | locus YJL095W, strain BCK1 (second series), hits give low values 1.01 | locus YJL095W, strain BCK1, hits give low values 0.99 and 0.98 | locus YJL115W, strain asf1, hits give low values 1.01 | locus YJL129C, strain trk1, hits give low values 1.03 | locus YJL134W, strain LCB3, hits give low values 1 | locus YJL154C, strain vps35, hits give low values 1.01 | locus YJL164C, strain tpk1, hits give low values 1.01 | locus YJL166W, strain qcr8, hits give low values 1.03 | locus YJL168C, strain set2, hits give low values 1.01 | locus YJL187C, strain SWE1 (second series), hits give low values 1 | locus YJL187C, strain SWE1, hits give low values 1.01 | locus YJR043C, strain POL32, hits give low values 0.997 | locus YJR066W, strain TOR1, hits give low values 0.936
